Compound activity deposited in PubChem BioAssay by National Center for Advancing Translational Sciences (NCATS).
Only a selection was taken, and hits are over-represented in it overall.
TDP1 cell CPT: qHTS for Inhibitors of human tyrosyl-DNA phosphodiesterase 1 (TDP1): qHTS in cells in presence of CPT. chicken DT40 Tdp1-/-;hTDP1 cells + 20 nM CPT, ATP luminescence, 48 h. Potency, µM (titrated, usually from 46.2 µM), for inactives: at the highest dose activity change, negative = growth inhibition, actives largely listed as inhibitors. hit rate 12% among 420,000. AID 686979, 2013; also: potency is read from the fitted curve at half-maximal effect; nearly all actives have a fitted effect of over 55% in size
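Chicken DT40 Tdp1-/- cells stably complemented with human TDP1 were seeded at 400 cells/well in medium containing 20 nM camptothecin, exposed to pin-transferred compounds, and grown at 37 °C for at least 48 hr. Viability was read as ATP luminescence.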
TDP1 cell noCPT: qHTS for Inhibitors of human tyrosyl-DNA phosphodiesterase 1 (TDP1): qHTS in cells in absence of CPT; DT40 Tdp1-/- hTDP1 cells, no CPT, ATP luminescence, 48 h; Potency, µM (series often up to 46.2 µM), without a hit: at the highest dose activity change, negative = growth inhibition, actives largely listed as inhibitors; hit rate 15% among 420,000; AID 686978, 2013; also: potency is read from the fitted curve at half-maximal effect; nearly all actives have a fitted effect of over 55% in size
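Cells were dispensed at 400 per well, compounds added by pin tool, plates incubated ≥48 hr at 37 °C, then CellTiter-Glo added for 30 min at room temperature before luminescence reading. Line: DT40 Tdp1-/- complemented with hTDP1; camptothecin omitted.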
HT1080 IDH1KD tx: qHTS for induction of synthetic lethality in tumor cells producing 2HG: qHTS for the HT-1080-IDH1KD cell line; HT-1080 IDH1 knockdown viability, ATP luminescence, 48 h; Potency, µM (highest dose often 46.1 µM), for inactives: at the top dose activity, negative = toxicity, most hits filed as cytotoxic; hit rate 2% among 360,000; AID 686971, 2013;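 also: potency is read from the fitted curve at half-maximal effect; 0% = DMSO wells and -100% = cell-free medium wells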
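Luminescent ATP read-out (CellTiter-Glo, 10 min at room temperature) after 48 h compound exposure at 37 °C gave viability of IDH1-knockdown HT-1080 cells. Activity was normalised to DMSO and cell-free wells, then fitted as concentration-response curves.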
12-LOX inh: Primary qHTS assay for inhibitors of human arachidonate 12S-lipoxygenase (ALOX12): Round 2; Polyunsaturated fatty acid lipoxygenase ALOX12 (Homo sapiens), P18054; purified 12hLO, xylenol orange hydroperoxide absorbance; Potency, µM (top dose mostly 108 µM), without a hit: at the top dose activity change, negative = inhibition, hits mostly inhibitors; hit rate 1.1% among 580,000; also: potency is read from the fitted curve at half-maximal effect
Target sequence (P18054 whole entry, looked up): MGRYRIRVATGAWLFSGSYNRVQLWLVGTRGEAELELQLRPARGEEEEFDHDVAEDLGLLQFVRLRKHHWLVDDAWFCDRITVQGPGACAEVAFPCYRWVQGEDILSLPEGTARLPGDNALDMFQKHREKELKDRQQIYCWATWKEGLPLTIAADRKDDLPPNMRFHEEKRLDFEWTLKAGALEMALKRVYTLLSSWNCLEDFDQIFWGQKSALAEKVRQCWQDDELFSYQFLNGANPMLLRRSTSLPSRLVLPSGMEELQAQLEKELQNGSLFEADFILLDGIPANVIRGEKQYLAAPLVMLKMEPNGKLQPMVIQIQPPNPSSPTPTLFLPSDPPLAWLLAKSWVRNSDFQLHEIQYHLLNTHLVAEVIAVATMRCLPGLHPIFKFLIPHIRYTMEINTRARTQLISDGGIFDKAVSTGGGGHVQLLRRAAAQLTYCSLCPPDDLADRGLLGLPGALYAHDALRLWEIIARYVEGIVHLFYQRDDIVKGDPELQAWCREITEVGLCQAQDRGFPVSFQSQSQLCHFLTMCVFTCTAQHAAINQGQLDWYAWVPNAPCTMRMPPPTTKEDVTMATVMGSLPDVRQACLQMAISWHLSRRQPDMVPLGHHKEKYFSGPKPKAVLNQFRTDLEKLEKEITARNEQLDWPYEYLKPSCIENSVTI
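Hydroperoxide product was detected by ferrous iron/xylenol orange as the 573 to 405 nm absorbance ratio. Arachidonic acid at 40 uM (final) was turned over for 30 min at room temperature by 150 nM human 12hLO, pH 7.0 Hepes buffer, after 15 min compound preincubation.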
IL1B secr inh: qHTS for Inhibitors of Inflammasome Signaling: IL-1-beta AlphaLISA Primary Screen. THP-1 LPS/ATP IL-1B secretion, AlphaLISA, 16 h; active compounds read low. AID 743279, 2014. hit rate 4.7% among 360,000. activity change, % at 57.5 µM; in the data active = activity change below about -50%; inconclusive = mostly about -30% to -49%
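Secreted IL-1B measured by AlphaLISA bead assay after 16 h compound exposure of THP-1 cells; compounds (final up to 57.5 uM) added 1 h before LPS (250 ng/mL) and ATP (1.25 mM) stimulation; lower signal means less secretion.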
HT1080-NT tox: qHTS for induction of synthetic lethality in tumor cells producing 2HG: qHTS for the HT-1080-NT fibrosarcoma cell line | HT-1080-NT fibrosarcoma viability, CellTiter-Glo ATP luminescence, 48 h | Potency, µM (top dose mostly 46.1 µM), inactives show top-dose activity, negative = less viability, usual class: cytotoxic | hit rate 1.6% among 360,000;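 also: NT is the 2HG producing partner of a matched IDH1 knockdown line; potency is read from the fitted curve at half-maximal effect; 0% = DMSO-treated cells and -100% = media-only wells without cells; nearly all actives have a fitted effect of over 55% in size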
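750 cells/well, RPMI + 5% FBS; 2 h settle, compound pin-transfer, 48 h at 37 degrees C. CellTiter-Glo 10 min RT, luminescence. Normalized to DMSO and media-only wells.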
* = called active by the depositor; i = inactive; ? = inconclusive; nt = no result shown; ! = not active in a repeat; [ ] = remark or other dose. Unless noted, calls follow the shape of the dose curve; as a rule, active = well fitted curve in the direction sought with a large enough effect; inconclusive = small, poorly fitted or top-dose-only effect, or another doubt; inactive = no such curve, though single readings can be large; an effect the other way counts as inactive or inconclusive. Unless noted, % is scaled to controls: 0 for no effect and ±100 for the full control effect.

SMILES	TDP1 cell CPT	TDP1 cell noCPT	HT1080 IDH1KD tx	12-LOX inh	IL1B secr inh	HT1080-NT tox
CN(CC(=O)N1CCN(CC(=O)NC(C)(C)C)CC1)c1nc(C(F)(F)F)nc2ccccc12	nt	nt	nt	8%	nt	nt
CCC(c1nnnn1Cc1cccs1)N1CCN(c2nc3ccccc3s2)CC1 (configuration not stated)	?	?	?	-19%	?	-9%
COc1ccccc1CNC(=O)CCn1ccc2ccccc21	nt	nt	nt	9%	nt	nt
CC(C)C(C)NC(=O)COc1ccc(-c2ccccc2)cc1 (configuration not stated)	18µM*	21µM*	-1%	22%	-8	1%
Cc1cccc(CNc2cc(-c3ccc(N(C)C)cc3)ncn2)c1	-25%	?	nt	-11%	nt	nt
O=C(Nc1ccn(CCCNC2CCN(Cc3ccccc3)CC2)c(=O)n1)OCc1ccccc1	?	18µM*	?	-26%	-18	?
Cc1cc(N2CCN(C(c3ccnc4ccccc34)c3nnnn3-c3c(C)cccc3C)CC2)c2ccccc2n1 (configuration not stated)	6.5µM*	4.6µM*	-18%	?	-56*	-14%
COc1ccc(N2C(=O)CC(Sc3nc(C)cc(C)c3C#N)C2=O)cc1 (configuration not stated)	-2%	-17%	-25%	4%	1	-2%
COC(=O)CNC(=O)c1cc(-c2ccc(Cl)cc2Cl)nc2c1cnn2C	nt	nt	nt	3%[6.33 µM]	nt	nt
CC(=O)N1CCN(CC(=O)Nc2cccc3ncccc23)CC1	nt	nt	nt	-50%	nt	nt
Fc1ccc(C2Cn3nnc(-c4nc(-c5ccc(Cl)cc5)no4)c3CO2)cc1 (configuration not stated)	nt	nt	nt	36%	nt	nt
CC1(C(=O)Nc2ccc3nc[nH]c3c2)CCN1C(=O)Cc1ccc(-c2ccccc2)cc1 (configuration not stated)	?	16µM*	-26%	-10%	24	-16%
COc1cc(-c2c(C(=O)c3ccccc3)[nH]c(N)c2C(=O)NCCc2c[nH]c3ccccc23)ccc1F	nt	nt	nt	-11%	nt	nt
CCOC(=O)[C@]12CCCC=C1N(Cc1ccc3c(c1)OCO3)C(=O)[C@H](CC(=O)N1CCC(c3ccccc3)CC1)C2	18µM*	21µM*	?	-22%	-76*	?
O=C(Nc1ccc(OC(F)F)cc1)c1nc(S(=O)(=O)Cc2ccccc2F)ncc1Cl	0.45µM*	1µM*	nt	?	nt	nt
COC(=O)/C=C1\OCc2cc(OC)c(OCc3ccccc3)cc21	?	21µM*	3%	-16%	3	14%
Cc1nn(CCCC(=O)Nc2cc(Oc3ccccc3)cc([N+](=O)[O-])c2)c(C)c1[N+](=O)[O-]	?	?	-9%	8%	-50*	-2%
CCn1c(COc2ccccc2)nnc1SCC(=O)Nc1cc(C)ccc1OC	?	?	-24%	-20%	-8	8%
COc1ccc([C@@H]2C[C@H]3[C@@H](CN2S(=O)(=O)c2ccccc2)C(=O)C[C@@H](c2cccc(Cl)c2)N3S(=O)(=O)c2ccc(C)cc2)cc1	-10%	0%	11%	nt	11	15%
CN(CC(=O)NC1(C#N)CCCCC1)C(c1ccccc1)c1ccc(F)cc1 (configuration not stated)	nt	nt	nt	2%	nt	nt
Cc1ccc(N2CCN(S(=O)(=O)N3CCCCC3)CC2)cc1Cl	?	?	29%	-7%	0	11%
COc1ccc(C2SCCN2S(=O)(=O)c2ccc(C)cc2)cc1OC (configuration not stated)	nt	nt	nt	-15%	nt	nt
Cc1ccc(CNCCCSc2nc(C)cc(C)n2)cc1	?	?	-8%	13%	?	-10%
Cc1cccc(CCNC(=O)CN(c2ccc(C(C)C)cc2)S(=O)(=O)c2c(C)nn(C)c2C)c1	?	16µM*	nt	-3%	nt	nt
CCOC(=O)Cc1csc(NC(=O)c2ccc([N+](=O)[O-])cc2[N+](=O)[O-])n1	-25%	-9%	-1%	?	16	0%
SMILES	TDP1 cell CPT	TDP1 cell noCPT	HT1080 IDH1KD tx	12-LOX inh	IL1B secr inh	HT1080-NT tox
Cc1ccc(-c2cc3onc(-c4ccccc4)c3c(=O)n2C)cc1	?	?	12%	0%	27	16%
COc1ccc(/C=C2\Cc3ccccc3C2=O)cc1OC	-19%	?	5%	-2%	-1	3%
CCCCC(=O)N1CCN(c2nc3ccc(Br)cc3s2)CC1	16µM*	15µM*	?	6%	-88*	?
COc1ccc(NC(=O)C2CCN(S(=O)(=O)c3ccc(N4CCCC4=O)cc3)CC2)c(OC)c1	?	-2%	9%	-2%	18	10%
CCc1noc2nc(C)nc(N3CCCC(C(=O)NCCc4ccc(SC)cc4)C3)c12 (configuration not stated)	nt	nt	nt	-52%	nt	nt
CC(C)CN(CCNC(=O)CN1C(=O)CSc2ccc(S(=O)(=O)N3CCOCC3)cc21)CC(C)C	18µM*!	21µM*!	12%	2%	0	12%
CCS(=O)(=O)N1CCc2cc(C(=O)Nc3cccc(C(C)=O)c3)ccc21	?	18µM*	nt	-15%	nt	nt
COc1ccc(CCNC(=O)c2cnc3sc(N4CCCCC4)nn3c2=O)cc1OC	23µM*	?	nt	-15%	nt	nt
COc1ccccc1CCn1c(=O)cnc2cncnc21	4.6µM*	5.8µM*	nt	0%	nt	nt
CC(=O)c1ccc(-c2nnc(CCC(=O)N(C)Cc3cccc4cnccc34)o2)s1	-21%	-26%	-4%	-8%	-1	-10%
Cc1occc1C(=O)N/N=C/c1ccc2c(c1)OCO2	?	?	8.2µM*	-1%	-10	9.2µM*
COc1ccc(-c2c(C#Cc3ccsc3)c3cc(-c4ccc(C(N)=O)cc4)ccc3n2C)cc1	23µM*	?	-10%	-3%	-7	12%
CCc1cccc2c(C(=O)C(NCCOC)c3ccccc3)c[nH]c12 (configuration not stated)	?	12µM*	-9%	15%	-23	?
O=C(N/N=C/c1ccc(-c2ccccc2[N+](=O)[O-])o1)[C@H]1C[C@@H]1c1ccccc1	16µM*	?	3%	17%	4	6%
Cc1ccc(Cl)cc1N1CCN(C(=O)c2cnc(N3CCOCC3)c3ccccc23)CC1	5.8µM*	6.5µM*	nt	0%	nt	nt
CCCn1c(SCC(=O)Nc2nc3c(s2)CCCC3)nc2c1c(=O)n(C)c(=O)n2C	12µM*	15µM*	2%	0%	16	-1%
CC1(C)CC(=O)C2=C(C1)N1C(=C(C#N)C2c2ccc(Cl)cc2)N=C(N)c2ccccc21 (configuration not stated)	?	21µM*	?	?	?	?
